Assay results taken from the supplement of paper PMC11732987, “Enantioselective OTUD7B fragment discovery through chemoproteomics screening and high-throughput optimisation” (Communications Chemistry, 2025).

Legend:
Assay in all cases: log2 ratio of Biotin-Ahx-Ub-VS probe labelling (fragment/DMSO); higher = less target engagement (more negative = stronger competition), active = hit call of the paper (q ≤ 0.05, log2 ratio ≤ -1)
Details in all cases: compound concentration: 200 uM; treatment time: 3 h
USP34 = USP34 (UniProt Q70CQ2)
How it was run: (§1)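 The table lists average log2 ratios of fragment over vehicle, from an unpaired t-test on global-median-normalised Spectronaut label-free quantities. Proteins with ≥2 unique peptides were used. Samples were HEK293T lysate (495 µg) treated in triplicate with fragment at 200 µM or vehicle for 3 h, then with Biotin-Ahx-Ub-VS (0.5 µM final) for 1 h, with labelled DUBs NeutrAvidin-enriched and run by diaPASEF LC-MS/MS.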

USP36 = target: T1, USP36 (UniProt Q9P275)
T1 sequence (whole entry): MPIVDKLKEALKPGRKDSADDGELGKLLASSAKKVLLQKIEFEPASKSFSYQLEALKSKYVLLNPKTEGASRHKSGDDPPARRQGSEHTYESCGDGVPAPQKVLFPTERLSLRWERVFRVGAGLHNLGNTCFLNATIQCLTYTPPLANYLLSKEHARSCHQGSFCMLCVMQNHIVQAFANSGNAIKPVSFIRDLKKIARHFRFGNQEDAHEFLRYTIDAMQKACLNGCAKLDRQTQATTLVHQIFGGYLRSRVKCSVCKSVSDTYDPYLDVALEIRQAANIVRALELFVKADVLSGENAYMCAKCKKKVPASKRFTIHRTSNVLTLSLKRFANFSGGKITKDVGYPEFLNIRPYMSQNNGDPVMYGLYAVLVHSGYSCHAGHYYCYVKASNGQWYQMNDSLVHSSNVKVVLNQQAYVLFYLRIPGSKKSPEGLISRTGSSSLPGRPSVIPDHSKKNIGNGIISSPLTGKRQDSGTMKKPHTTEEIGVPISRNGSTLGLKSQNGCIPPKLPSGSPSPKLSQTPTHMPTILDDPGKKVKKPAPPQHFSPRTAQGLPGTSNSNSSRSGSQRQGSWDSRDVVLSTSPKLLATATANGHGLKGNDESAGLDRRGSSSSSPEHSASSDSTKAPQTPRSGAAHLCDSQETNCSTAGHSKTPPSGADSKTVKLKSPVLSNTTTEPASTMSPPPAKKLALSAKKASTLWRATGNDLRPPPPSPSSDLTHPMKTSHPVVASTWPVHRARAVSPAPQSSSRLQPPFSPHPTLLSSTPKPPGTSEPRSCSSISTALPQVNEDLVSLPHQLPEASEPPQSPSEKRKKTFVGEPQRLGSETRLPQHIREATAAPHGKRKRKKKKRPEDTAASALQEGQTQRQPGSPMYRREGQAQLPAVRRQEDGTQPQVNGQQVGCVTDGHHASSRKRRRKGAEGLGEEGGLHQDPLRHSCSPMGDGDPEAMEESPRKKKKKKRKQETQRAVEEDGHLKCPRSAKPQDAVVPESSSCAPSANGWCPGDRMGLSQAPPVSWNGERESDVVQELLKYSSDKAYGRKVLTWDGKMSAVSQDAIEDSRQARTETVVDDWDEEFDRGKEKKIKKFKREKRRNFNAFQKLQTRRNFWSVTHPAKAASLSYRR
How it was run: as §1

USP38 = target: T2, USP38 (UniProt Q8NB14)
T2 sequence (whole entry): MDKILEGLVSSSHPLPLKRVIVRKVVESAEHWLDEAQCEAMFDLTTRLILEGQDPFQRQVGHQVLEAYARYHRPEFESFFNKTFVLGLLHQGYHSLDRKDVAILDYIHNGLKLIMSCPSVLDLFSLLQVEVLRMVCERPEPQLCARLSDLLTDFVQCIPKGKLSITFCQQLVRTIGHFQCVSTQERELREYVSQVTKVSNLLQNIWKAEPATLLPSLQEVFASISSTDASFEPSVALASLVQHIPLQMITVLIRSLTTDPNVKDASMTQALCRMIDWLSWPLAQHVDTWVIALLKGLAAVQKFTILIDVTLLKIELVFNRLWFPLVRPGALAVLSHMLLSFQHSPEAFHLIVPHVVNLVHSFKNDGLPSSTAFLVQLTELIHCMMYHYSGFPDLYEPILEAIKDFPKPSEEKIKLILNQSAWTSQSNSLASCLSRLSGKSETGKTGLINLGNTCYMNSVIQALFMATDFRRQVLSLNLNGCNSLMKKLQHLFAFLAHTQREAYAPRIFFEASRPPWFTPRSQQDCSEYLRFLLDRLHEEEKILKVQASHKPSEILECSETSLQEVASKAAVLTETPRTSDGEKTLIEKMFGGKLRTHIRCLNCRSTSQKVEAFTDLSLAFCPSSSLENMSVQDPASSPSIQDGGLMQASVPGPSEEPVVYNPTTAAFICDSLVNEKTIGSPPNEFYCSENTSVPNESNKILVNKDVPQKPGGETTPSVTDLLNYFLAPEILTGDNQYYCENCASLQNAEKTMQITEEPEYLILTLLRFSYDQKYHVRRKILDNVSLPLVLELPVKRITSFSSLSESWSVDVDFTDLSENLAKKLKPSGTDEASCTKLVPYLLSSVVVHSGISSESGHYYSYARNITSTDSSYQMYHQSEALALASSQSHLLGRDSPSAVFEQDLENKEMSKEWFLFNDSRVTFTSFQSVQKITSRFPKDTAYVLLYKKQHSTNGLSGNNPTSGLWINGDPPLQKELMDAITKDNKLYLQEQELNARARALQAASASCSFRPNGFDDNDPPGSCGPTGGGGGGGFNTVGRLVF
How it was run: as §1

USP39 = target: T3, USP39 (UniProt Q53GS9)
T3 sequence (whole entry): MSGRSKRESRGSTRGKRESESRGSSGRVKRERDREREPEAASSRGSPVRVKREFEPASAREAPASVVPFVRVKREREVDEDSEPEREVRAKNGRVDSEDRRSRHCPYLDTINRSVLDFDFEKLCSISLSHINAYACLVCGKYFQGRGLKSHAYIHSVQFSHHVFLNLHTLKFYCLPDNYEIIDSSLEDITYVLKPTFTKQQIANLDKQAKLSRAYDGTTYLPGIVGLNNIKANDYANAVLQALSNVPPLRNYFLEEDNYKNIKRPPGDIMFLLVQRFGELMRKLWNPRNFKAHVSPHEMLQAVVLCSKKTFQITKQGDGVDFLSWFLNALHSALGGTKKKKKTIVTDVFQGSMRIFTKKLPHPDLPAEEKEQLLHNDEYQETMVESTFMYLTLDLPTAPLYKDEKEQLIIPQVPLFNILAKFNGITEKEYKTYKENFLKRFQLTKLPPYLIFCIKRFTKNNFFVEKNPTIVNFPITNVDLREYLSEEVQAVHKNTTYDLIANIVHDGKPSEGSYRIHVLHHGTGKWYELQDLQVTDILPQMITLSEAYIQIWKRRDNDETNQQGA
How it was run: as §1

USP4 = target: T4, USP4 (UniProt Q13107)
T4 sequence (whole entry): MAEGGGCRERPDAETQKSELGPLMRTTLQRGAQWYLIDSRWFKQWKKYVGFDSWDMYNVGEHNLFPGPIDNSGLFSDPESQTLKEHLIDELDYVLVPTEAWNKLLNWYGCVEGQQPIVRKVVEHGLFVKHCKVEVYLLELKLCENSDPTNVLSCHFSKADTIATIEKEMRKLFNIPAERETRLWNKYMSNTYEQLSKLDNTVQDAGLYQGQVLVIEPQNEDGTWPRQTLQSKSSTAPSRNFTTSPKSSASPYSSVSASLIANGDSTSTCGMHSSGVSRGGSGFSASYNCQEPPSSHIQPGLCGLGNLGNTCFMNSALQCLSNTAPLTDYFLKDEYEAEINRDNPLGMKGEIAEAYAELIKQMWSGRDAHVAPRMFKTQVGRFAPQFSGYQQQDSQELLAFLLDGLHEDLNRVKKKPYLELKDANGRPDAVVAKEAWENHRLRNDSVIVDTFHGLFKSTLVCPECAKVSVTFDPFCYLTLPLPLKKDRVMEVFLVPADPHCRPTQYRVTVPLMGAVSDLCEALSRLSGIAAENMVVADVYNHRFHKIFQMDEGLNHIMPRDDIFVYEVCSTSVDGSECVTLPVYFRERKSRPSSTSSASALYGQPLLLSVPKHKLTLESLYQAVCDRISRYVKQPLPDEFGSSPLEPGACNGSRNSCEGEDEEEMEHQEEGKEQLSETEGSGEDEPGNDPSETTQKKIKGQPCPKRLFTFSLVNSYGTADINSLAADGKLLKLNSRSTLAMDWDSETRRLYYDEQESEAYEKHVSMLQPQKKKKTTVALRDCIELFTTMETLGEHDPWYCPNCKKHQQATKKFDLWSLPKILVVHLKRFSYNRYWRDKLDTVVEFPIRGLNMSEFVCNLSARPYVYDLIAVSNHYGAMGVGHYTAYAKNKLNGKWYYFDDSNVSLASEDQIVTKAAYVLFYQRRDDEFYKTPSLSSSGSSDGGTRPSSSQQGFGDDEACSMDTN
How it was run: as §1

Measured: log2 ratio of Biotin-Ahx-Ub-VS probe labelling

Sequence of USP34 (Q70CQ2 whole entry, the tested form may be a part): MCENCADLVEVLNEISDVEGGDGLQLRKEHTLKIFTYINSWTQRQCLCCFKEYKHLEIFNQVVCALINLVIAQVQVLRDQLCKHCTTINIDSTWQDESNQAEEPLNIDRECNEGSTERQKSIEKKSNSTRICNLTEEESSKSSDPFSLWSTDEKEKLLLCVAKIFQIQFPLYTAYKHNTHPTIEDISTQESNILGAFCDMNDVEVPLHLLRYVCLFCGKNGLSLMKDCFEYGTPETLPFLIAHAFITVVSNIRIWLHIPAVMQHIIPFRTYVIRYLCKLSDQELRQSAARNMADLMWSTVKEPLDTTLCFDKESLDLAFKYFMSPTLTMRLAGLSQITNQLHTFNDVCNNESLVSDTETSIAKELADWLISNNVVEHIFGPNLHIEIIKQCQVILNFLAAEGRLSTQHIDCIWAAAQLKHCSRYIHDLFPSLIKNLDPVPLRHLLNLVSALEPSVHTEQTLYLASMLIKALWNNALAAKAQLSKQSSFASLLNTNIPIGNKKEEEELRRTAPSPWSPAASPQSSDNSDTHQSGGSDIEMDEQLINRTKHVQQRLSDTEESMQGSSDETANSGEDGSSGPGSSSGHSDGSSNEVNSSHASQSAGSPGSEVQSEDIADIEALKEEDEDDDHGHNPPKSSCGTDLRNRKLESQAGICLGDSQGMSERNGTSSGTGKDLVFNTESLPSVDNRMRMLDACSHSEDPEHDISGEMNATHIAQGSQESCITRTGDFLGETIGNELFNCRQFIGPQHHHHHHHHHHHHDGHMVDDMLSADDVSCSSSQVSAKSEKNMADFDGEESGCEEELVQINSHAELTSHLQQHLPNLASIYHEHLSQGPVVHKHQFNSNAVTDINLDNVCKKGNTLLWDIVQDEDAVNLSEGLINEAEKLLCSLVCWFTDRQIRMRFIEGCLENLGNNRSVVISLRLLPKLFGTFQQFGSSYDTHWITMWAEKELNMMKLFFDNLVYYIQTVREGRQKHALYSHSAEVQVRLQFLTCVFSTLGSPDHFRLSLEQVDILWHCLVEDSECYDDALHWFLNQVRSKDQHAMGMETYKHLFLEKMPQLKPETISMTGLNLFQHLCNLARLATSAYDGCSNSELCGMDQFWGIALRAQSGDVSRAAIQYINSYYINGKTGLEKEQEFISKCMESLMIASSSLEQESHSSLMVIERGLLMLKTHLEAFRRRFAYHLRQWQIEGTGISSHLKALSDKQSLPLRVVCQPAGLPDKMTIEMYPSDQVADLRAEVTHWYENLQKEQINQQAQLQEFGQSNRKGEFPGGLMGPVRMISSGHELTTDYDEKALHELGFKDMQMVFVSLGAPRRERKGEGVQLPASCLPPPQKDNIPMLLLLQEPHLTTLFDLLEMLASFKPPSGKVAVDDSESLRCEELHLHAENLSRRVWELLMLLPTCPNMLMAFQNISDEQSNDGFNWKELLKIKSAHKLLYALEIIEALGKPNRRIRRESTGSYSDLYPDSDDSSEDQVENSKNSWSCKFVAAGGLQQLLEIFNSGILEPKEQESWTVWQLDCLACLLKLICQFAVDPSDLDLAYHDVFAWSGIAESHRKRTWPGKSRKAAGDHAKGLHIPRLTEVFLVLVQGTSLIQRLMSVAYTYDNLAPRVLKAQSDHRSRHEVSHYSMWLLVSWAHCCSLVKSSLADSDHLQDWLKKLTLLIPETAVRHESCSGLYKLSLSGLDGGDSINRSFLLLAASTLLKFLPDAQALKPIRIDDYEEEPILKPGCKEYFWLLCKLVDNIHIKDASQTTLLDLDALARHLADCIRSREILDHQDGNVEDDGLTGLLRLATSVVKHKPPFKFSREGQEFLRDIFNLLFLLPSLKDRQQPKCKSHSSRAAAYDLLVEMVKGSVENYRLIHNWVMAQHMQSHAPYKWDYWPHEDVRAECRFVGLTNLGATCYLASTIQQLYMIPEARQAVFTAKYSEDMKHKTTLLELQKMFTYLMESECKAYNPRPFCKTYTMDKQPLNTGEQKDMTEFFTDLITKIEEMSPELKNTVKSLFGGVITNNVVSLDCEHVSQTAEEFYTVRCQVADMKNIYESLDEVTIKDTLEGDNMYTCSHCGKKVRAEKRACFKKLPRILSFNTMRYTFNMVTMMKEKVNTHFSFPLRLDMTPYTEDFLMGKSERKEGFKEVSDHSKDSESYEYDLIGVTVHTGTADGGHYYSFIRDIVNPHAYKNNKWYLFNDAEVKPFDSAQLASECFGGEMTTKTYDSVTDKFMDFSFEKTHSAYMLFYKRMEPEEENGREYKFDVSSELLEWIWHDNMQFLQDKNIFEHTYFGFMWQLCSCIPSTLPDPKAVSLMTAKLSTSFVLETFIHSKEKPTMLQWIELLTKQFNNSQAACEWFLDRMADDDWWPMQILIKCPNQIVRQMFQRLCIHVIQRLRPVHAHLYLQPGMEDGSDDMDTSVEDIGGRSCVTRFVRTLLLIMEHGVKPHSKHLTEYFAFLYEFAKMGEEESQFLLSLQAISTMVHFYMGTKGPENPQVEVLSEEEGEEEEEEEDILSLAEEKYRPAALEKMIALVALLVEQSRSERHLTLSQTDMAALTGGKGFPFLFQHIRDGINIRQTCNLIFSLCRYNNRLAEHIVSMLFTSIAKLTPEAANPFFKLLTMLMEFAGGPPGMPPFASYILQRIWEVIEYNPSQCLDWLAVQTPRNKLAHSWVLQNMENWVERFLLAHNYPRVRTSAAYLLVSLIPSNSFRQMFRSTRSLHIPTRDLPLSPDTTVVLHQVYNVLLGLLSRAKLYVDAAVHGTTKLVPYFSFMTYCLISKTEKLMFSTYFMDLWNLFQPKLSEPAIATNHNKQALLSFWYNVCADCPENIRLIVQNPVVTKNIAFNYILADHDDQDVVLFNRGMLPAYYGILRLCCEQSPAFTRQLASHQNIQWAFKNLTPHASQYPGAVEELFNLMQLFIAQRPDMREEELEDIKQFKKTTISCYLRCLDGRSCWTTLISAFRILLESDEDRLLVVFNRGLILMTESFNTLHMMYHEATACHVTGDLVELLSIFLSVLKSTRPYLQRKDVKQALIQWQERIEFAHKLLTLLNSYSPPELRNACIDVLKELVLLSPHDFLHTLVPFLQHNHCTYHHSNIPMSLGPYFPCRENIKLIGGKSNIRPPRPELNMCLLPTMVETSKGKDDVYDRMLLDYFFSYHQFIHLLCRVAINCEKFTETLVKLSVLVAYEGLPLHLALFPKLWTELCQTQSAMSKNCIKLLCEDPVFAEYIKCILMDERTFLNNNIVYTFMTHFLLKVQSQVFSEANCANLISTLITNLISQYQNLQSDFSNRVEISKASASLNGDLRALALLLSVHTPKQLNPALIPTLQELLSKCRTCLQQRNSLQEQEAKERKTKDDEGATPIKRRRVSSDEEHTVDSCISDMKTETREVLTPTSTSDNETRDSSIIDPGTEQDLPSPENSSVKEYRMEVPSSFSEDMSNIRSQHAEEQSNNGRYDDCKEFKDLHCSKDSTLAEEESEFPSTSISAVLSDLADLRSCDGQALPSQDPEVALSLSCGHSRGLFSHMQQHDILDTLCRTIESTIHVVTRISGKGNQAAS

CN(C)S(=O)(=O)c1ccccc1CNC(=O)CCl
inactive: USP34 0.137 | USP36 -0.00554 | USP38 0.218 | USP39 0.237 | USP4 -0.0523
